# Assay results as given in PubChem BioAssay (NCI).
# Compounds without any hit were thinned out: in the full panel of roughly 83,000, 20% have a hit.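 Cell lines were cultured in 96-well plates, exposed to a single compound concentration, and assessed for percent growth 48 hours later.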 Unmarked numbers belong to inactive results. Activity calls are given as the source filed them. How the source made its calls: active means growth percent below 10; inactive means the rest.
# Columns and labels:
# Test in all cases: NCI-60 one-dose screen, 48 h (100 = growth as untreated, 0 = no growth, -100 = all killed)
# Conditions in all cases: 10 µM unless noted
# SR leukemia = system: SR leukemia
# RPMI-8226 leukemia = system: RPMI-8226 leukemia
# OVCAR-8 ovarian = system: OVCAR-8 ovarian
# OVCAR-5 ovarian = system: OVCAR-5 ovarian
# OVCAR-4 ovarian = system: OVCAR-4 ovarian
# SK-OV-3 ovarian = system: SK-OV-3 ovarian
# IGROV1 ovarian = system: IGROV1 ovarian
# OVCAR-3 ovarian = system: OVCAR-3 ovarian
# HS 578T breast = system: HS 578T breast
# NCI/ADR-RES ovarian = system: NCI/ADR-RES ovarian
# T-47D breast = system: T-47D breast
# BT-549 breast = system: BT-549 breast
# MDA-MB-435 melanoma = system: MDA-MB-435 melanoma
# SW-620 colon = system: SW-620 colon
# MCF7 breast = system: MCF7 breast
# HCT-116 colon = system: HCT-116 colon
# HCC-2998 colon = system: HCC-2998 colon
# KM12 colon = system: KM12 colon
Structure (SMILES),growth (SR leukemia),growth (RPMI-8226 leukemia),growth (OVCAR-8 ovarian),growth (OVCAR-5 ovarian),growth (OVCAR-4 ovarian),growth (SK-OV-3 ovarian),growth (IGROV1 ovarian),growth (OVCAR-3 ovarian),growth (HS 578T breast),growth (NCI/ADR-RES ovarian),growth (T-47D breast),growth (BT-549 breast),growth (MDA-MB-435 melanoma),growth (SW-620 colon),growth (MCF7 breast),growth (HCT-116 colon),growth (HCC-2998 colon),growth (KM12 colon)
O=C1CCCc2nc3sc4c(=O)n(-c5ccccc5Cl)nnc4c3cc21,87.8%,87.6%,92.2%,100%,105%,107%,99.9%,114%,99%,103%,83.8%,102%,102%,102%,90.4%,96%,118%,107%
COc1ccc(Nc2ncc(C(N)=O)c(NCCCNC(=O)C3CCC3)n2)cc1,65.1%,72.9%,62.6%,109%,81%,36.6%,66.8%,88.8%,71.5%,100%,102%,24.5%,84%,50.9%,64%,54%,98.5%,29.3%
Cc1ncc(C(=O)Nc2ccc(CN3CCN(C)CC3)c(C(F)(F)F)c2)cc1C#Cc1cnc(N)c2ccncc12,-41% (active),-43.7% (active),-35.5% (active),-13.6% (active),-16.9% (active),-34.7% (active),-42.5% (active),-43.6% (active),-19% (active),-25.1% (active),-37.3% (active),22.9%,-94% (active),-59.5% (active),-72% (active),-87.6% (active),-89.3% (active),-70% (active)
CCOC(=O)c1c(NC(=O)CSc2n[nH]c3nc4ccccc4n23)sc(CC)c1C,-28.6% (active),107%,99.2%,82%,98.1%,97.4%,20.4%,106%,102%,95.2%,97.1%,137%,103%,104%,91.9%,93.9%,105%,98.3%
CC(C)CSc1oc(-c2ccccc2)nc1S(=O)(=O)c1ccccc1,91.7%,85.9%,94.7%,110%,86.6%,87%,94.5%,97.2%,96.6%,82.2%,62.4%,102%,105%,97.2%,92.3%,81.9%,100%,96%
O=C1/C(=C/c2ccc(Br)cc2)COc2ccc(O)c(O)c21,6.26% (active),-33.5% (active),6.31% (active),-59.8% (active),15.6%,58.8%,-45.7% (active),-91.5% (active),11.9%,3.52% (active),-16.3% (active),3.5% (active),-24.4% (active),-35.9% (active),4.13% (active),-15.9% (active),-66.3% (active),-68% (active)
Cc1nc2ccccc2c(/C=C/c2ccc(C(F)(F)F)cc2)c1C(=O)/C=C/c1ccccc1,8.57% (active),-17.8% (active),-13% (active),-75.7% (active),-1.62% (active),48.2%,-37.3% (active),-62.7% (active),-0.739% (active),-33.8% (active),-18.6% (active),-0.148% (active),-39.2% (active),-40.8% (active),4.74% (active),-74.9% (active),-74.7% (active),4.07% (active)
Cc1cscc(C)c1=S,72.9%,103%,83.3%,67.5%,113%,98.9%,77%,121%,122%,71.1%,96%,99.7%,104%,50.5%,59.4%,61.2%,103%,104%
CCCCCCNc1nc(NCCCCCC)c2[nH]c(NCCCCCC)nc2n1,-33.4% (active),-29.4% (active),57.3%,-7.94% (active),-16% (active),102%,68.8%,26.5%,55.7%,90.3%,33.3%,71.6%,67.5%,16.3%,20.9%,-35% (active),46.6%,50.8%
c1ccc(CCc2ccccc2-c2cc(-c3ccccc3)on2)cc1,75.7%,83.5%,103%,89.9%,77.2%,83.1%,66.4%,96%,89.4%,98.3%,55.4%,102%,105%,91%,74.7%,59.8%,90.4%,87.5%
COc1cc(C#Cc2ccc(=O)oc2C#Cc2ccccc2)cc(OC)c1OC,3.75% (active),49.2%,89.4%,75.8%,96.9%,101%,67.4%,29.9%,84.8%,89.7%,27.6%,57.6%,96%,8.07% (active),44.6%,-32.2% (active),29.1%,82.7%
Fc1ccc(COc2ccc(Nc3ncnc4sc5c(c34)CCCC5)cc2)cc1,95.8%,79.4%,101%,112%,110%,92.6%,95.3%,93.2%,98.8%,95.9%,86.6%,99.1%,96.1%,92%,88.2%,93.7%,104%,90.1%
O=P(O)(O)OCC1OC(n2cnc3c(NCc4ccccc4)ncnc32)C(O)C1O (centres undefined),41.7%,29.5%,11.5%,57.7%,25.5%,9.33% (active),1.31% (active),-66.7% (active),28.2%,29.7%,22.1%,-18.8% (active),25.4%,24.5%,27.6%,7.45% (active),29.9%,80.7%
CC(CN)[C@@H]1CC[C@]2(CO)CC[C@]3(C)[C@H](CC[C@@H]4[C@@]5(C)CCC(N)C(C)(C)[C@@H]5CC[C@]43C)[C@@H]12 (some centres undefined),-46.4% (active),-38.2% (active),-78.4% (active),-51.4% (active),-38.9% (active),103%,62.2%,-84.2% (active),4.39% (active),53.6%,6% (active),44.9%,-29.2% (active),-75.7% (active),-71.2% (active),-81.2% (active),-77.5% (active),-73.5% (active)
COc1ccc(Cc2nnc(Nc3nc4ccccc4s3)s2)cc1,60.6%,107%,103%,89.1%,105%,115%,94%,103%,94.6%,95.7%,113%,99.6%,96.8%,97.8%,105%,104%,103%,102%
COc1cc(C(=O)c2c(N)ncn2-c2ccccc2)cc(OC)c1OC,122%,136%,101%,102%,101%,95.4%,88.1%,99.2%,98.5%,82.5%,101%,98.8%,43.8%,88.1%,87.1%,90.3%,99.6%,72.4%
CCOC(=O)NN1CC(O)=C(c2nc(-c3ccc(Br)cc3)cs2)C1=N,61.4%,115%,97%,89.5%,118%,108%,53%,99.9%,110%,108%,94.2%,116%,103%,107%,103%,132%,113%,118%
NC(=O)c1c(NC(=O)c2ccc(Cl)cc2)sc2c1CCC(=O)C2,13.3%,-14.3% (active),61.3%,86.5%,9.18% (active),93%,52.6%,32.6%,64%,87.8%,35.9%,25.1%,94.5%,12.7%,57.8%,8.72% (active),104%,42.1%
